This is an account of results in PubChem BioAssay (Tox21).

Values without a mark were called inactive. Inconclusive results are not listed. Calls of active or inactive are those of the source. Unless noted, the call rests on the fitted dose curve.

Test [1] in a line: Nuclear factor erythroid 2-related factor 2/antioxidant responsive element (Nrf2/ARE) small molecule agonists: qHTS cell viability counter screen in human keratinocytes (AID 1919968; active means well fitted curve in the direction sought with a large enough effect in the repeat runs; an effect the other way counts as inactive or inconclusive; further: nearly all actives have a fitted effect of over 55% in size; further: potency means the concentration at half of the fitted maximal effect). In a few lines: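 KeratinoSens HaCaT cells, 1,500/well, preincubated 5 h, then exposed to compounds in DMSO for 23 h at 37 C/5% CO2. Viability read as CellTiter-Fluor fluorescence after 1 h, in the same wells as the ARE-luciferase read.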

A short description of test [2]: Nuclear factor erythroid 2-related factor 2/antioxidant responsive element (Nrf2/ARE) small molecule agonists: luciferase reporter gene qHTS assay in human keratinocytes (AID 1919969; further: nearly all actives have a fitted effect of over 35% in size; further: potency means the concentration at half of the fitted maximal effect). (A reporter such as luciferase makes a cellular process visible.)
Test [3] concerns the target Gonadotropin-releasing hormone receptor (Homo sapiens) (UniProt P30968). Briefly: Human gonadotropin-releasing hormone receptor (GnRHR) small molecule agonists, calcium flux assay in GnRHR-HEK293 cells (AID 1920063). Further: nearly all actives have a fitted effect of over 35% in size. In short, it runs like this:
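HEK293 cells stably expressing human GnRHR were dye-loaded for 1 h at 37 C. Compound was added in agonist mode and fluorescence (Ex/Em 480/540) recorded kinetically for 3 min. Fifteen concentrations, triplicates.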

The target of test [4] is KiSS-1 receptor (Homo sapiens) (UniProt Q969F8). Briefly: Human kisspeptin (KISS1R) small molecule agonists, calcium flux assay in KISS1R-HEK293 cells (AID 1920064; active means well fitted curve in the direction sought with a large enough effect in the repeat runs; an effect the other way counts as inactive or inconclusive). In short, it runs like this:
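HEK293 cells stably expressing human KISS1R were loaded with calcium dye for 1 h at 37 C, then given compound; fluorescence (Ex/Em 480/540) was read kinetically for 3 min. Fifteen concentrations, triplicate.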
(In general: Calcium flux is commonly read through the fluorescence of an indicator in the cells.)

Test [5] can be described thus: G protein-coupled receptor (GPCR) small molecule agonists, calcium flux assay: HEK293 wild type cell line counter screen (AID 1920065). In a few lines: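 Wild-type HEK293 cells plated 18 h, loaded with calcium dye 1 h at 37 C, then compounds added in agonist mode (ATP as positive control). Kinetic fluorescence Ex/Em 480/540 recorded 3 min at 1 sec intervals; 15 concentrations, triplicate.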

Test [6] is described as follows: p53 small molecule agonists, cell-based qHTS assay with human liver microsomes (AID 1963577). In a few lines: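 Fluorescence of the beta-lactamase reporter in p53RE-bla cells, detected with LiveBLAzer substrate (2 h, room temperature, dark), served as the read-out after 16 h compound exposure at 37 C with human liver microsomes and NADPH, each 0.5 mg/mL final.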
A general note: Quantitative high-throughput screening tests each substance at several concentrations.

Test [7] can be described thus: p53 small molecule agonists, cell-based qHTS assay with rat liver microsomes (AID 1963578). In short, it runs like this:
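Cells carrying a p53 response element–beta-lactamase reporter were plated and rested 5 h, then dosed with compound in DMSO plus rat liver microsomes and NADPH, each at 0.5 mg/mL final. After 16 h at 37 C, LiveBLAzer substrate was added for 2 h.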

A short description of test [8]: p53 small molecule agonists, cell-based qHTS assay with rat liver microsomes: qHTS cell viability counter screen (AID 1963580). Further: nearly all actives have a fitted effect of over 45% in size. In a few lines: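 p53RE-bla HCT-116 cells (4,000/well) rested 5 h at 37 C, then given Tox21 compounds in DMSO with rat liver microsomes (0.5 mg/mL final) plus NADPH (0.5 mg/mL final) for 16 h at 37 C. Viability read by CellTiter-Glo luminescence after 30 min at room temperature.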

Test [9] is described as follows: p53 small molecule agonists, cell-based qHTS assay: qHTS cell viability counter screen (AID 1963581). Further: nearly all actives have a fitted effect of over 45% in size. In a few lines:
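p53RE-bla HCT-116 cells, compounds added 5 h after plating and incubated 16 h at 37 C. Cytotoxicity measured in the same wells as intracellular ATP by CellTiter-Glo luminescence after 30 min at room temperature.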

Test [10] can be described thus: p53 small molecule agonists, cell-based qHTS assay (AID 1963582; active means well fitted activation curve with a large enough effect in the signal ratio in the repeat runs, not every such curve was filed as active; the % refers to the signal ratio; further: potency means the concentration at half of the fitted maximal effect). In a few lines: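 p53RE-bla reporter cells, compounds added in DMSO after 5 h plating, incubated 16 h at 37 C. Beta-lactamase read via 2 h room-temperature LiveBLAzer B/G FRET substrate, fluorescence intensity.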
Test [11] addresses 5-hydroxytryptamine receptor 2A (Homo sapiens) (UniProt P28223). The test can be described thus: 5-hydroxytryptamine receptor 2A (HTR2A) small molecule antagonists, cell-based qHTS assay (AID 1963586). Further: nearly all actives have a fitted effect of over 45% in size. In short, it runs like this:
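Antagonist-mode intracellular calcium assay: DOI (4 nM) added after 5 min compound pre-incubation at room temperature to dye-loaded HTR2A-CHO cells. Fluorescence followed for 3 min, sampled every second.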

For test [12] the target is unchanged. Briefly: 5-hydroxytryptamine receptor 2A (HTR2A) small molecule agonists, cell-based qHTS assay (AID 1963587). Further: nearly all actives have a fitted effect of over 30% in size. In a few lines:
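HTR2A-CHO cells, plated 18 h at 37 C/5% CO2, dye-loaded 1 h at 37 C; compounds in DMSO added by pin tool (agonist mode). Intracellular calcium flux read as kinetic fluorescence on FDSS over 2 min at 1 s intervals.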

Test [13] has as its target Muscarinic acetylcholine receptor M1 (Homo sapiens) (UniProt P11229). Briefly: Cholinergic receptor muscarinic 1 (CHRM1) small molecule antagonists, cell-based qHTS assay (AID 1963588). Further: nearly all actives have a fitted effect of over 40% in size. In short, it runs like this: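 CHRM1-CHO calcium-flux assay, antagonist mode. Cells were seeded 18 h, dye-loaded 1 h at 37 C and given compound for 5 min at RT, then acetylcholine was added at 50nM. FDSS fluorescence was read 3 min; 15 concentrations, three runs.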

Test [14] shares this target. Briefly: Cholinergic receptor muscarinic 1 (CHRM1) small molecule agonists, cell-based qHTS assay (AID 1963589). Further: nearly all actives have a fitted effect of over 35% in size. In a few lines:
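CHO cells stably expressing human CHRM1 were loaded with calcium dye for 1 h at 37 C, then compound was added in agonist mode. Intracellular calcium fluorescence was followed kinetically at 1 s intervals. Fifteen concentrations were tested in three independent runs.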

Test [15] in a line: cAMP Responsive Elements (CRE) small molecule agonists, cell-based qHTS assay (AID 1963590). In a few lines:
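CRE-bla HEK 293T cells, 2,000/well in DMEM with 10% dialyzed FBS and 25 mM HEPES, pre-incubated 18 h at 37 C, then exposed to compound 3 h at 37 C. Beta-lactamase reporter read with LiveBLAzer B/G FRET substrate after 2 h at room temperature.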

The nature of test [16]: cAMP Responsive Elements (CRE) small molecule antagonists, cell-based qHTS assay (AID 1963591; active means well fitted inhibition curve with a large enough effect in the signal ratio in the repeat runs, not every such curve was filed as active; the % refers to the signal ratio; further: potency means the concentration at half of the fitted maximal effect). In short, it runs like this:
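CRE-bla HEK293T cells plated 18 h, then given compound plus NKH477 at 0.25 uM final for 3 h at 37C. Beta-lactamase reporter read with LiveBLAzer B/G FRET substrate after 2 h at room temperature.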

For test [17], the target named is Beta-2 adrenergic receptor (Homo sapiens) (UniProt P07550). Briefly: Adrenergic beta2 receptor (ADRB2) small molecule antagonists, cell-based qHTS assay (AID 1963592). Further: series mostly up to about 92 µM; nearly all actives have a fitted effect of over 50% in size. In a few lines:
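Cells (CHO, stable ADRB2 overexpression) incubated 18-20hr at 37C; compounds added from DMSO; agonist mix (1nM isoproterenol, 100uM IBMX, 25uM Ro-20-1724) added; 0.5hr RT; d2-cAMP and anti-cAMP-cryptate added; 1hr RT; 665/615 nm read.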

The target of test [18] is D(2) dopamine receptor (Homo sapiens) (UniProt P14416). The test can be described thus: Dopamine D2 receptor (DRD2) small molecule agonists, cell-based qHTS assay (AID 1963594). Further: nearly all actives have a fitted effect of over 35% in size. In short, it runs like this: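 HEK293 cells stably expressing DRD2 were cultured 24 h at 37 C, then given Ro20-1724 (0.1 mM final) and compounds for 10 min at room temperature. NKH477 (200nM) was then added for 30 min. cAMP was read by HTRF.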
D(2) dopamine receptor (Homo sapiens), sequence (P14416 whole entry, looked up): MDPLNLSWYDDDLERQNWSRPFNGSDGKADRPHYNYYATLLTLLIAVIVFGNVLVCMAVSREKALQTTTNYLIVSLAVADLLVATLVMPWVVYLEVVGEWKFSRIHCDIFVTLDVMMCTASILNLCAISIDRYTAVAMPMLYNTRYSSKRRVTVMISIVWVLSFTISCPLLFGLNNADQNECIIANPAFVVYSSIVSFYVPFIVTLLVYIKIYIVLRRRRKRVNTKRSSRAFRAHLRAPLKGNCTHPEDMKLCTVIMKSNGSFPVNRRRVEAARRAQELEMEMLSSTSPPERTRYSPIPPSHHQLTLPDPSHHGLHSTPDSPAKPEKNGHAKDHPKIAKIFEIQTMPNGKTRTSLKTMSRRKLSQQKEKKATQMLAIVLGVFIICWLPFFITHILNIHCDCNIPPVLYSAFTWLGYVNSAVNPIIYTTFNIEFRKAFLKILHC

For test [19] the target is unchanged. The test can be described thus: Dopamine D2 receptor (DRD2) small molecule antagonists, cell-based qHTS assay (AID 1963595; active means well fitted inhibition curve with a large enough effect in the signal ratio in the repeat runs, with a control signal flat; the % refers to the signal ratio). In short, it runs like this:
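In this cell-based antagonist screen, compounds act for 10 min at room temperature before a 30 min challenge with 12 nM quinpirole and 200 nM NKH477. cAMP is quantified by HTRF competition in DRD2-HEK293 cells containing 0.1 mM Ro20-1724.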

Test [20] is described as follows: p53 small molecule agonists, cell-based qHTS assay with human liver microsomes: qHTS cell viability counter screen (AID 1963579). Further: potency means the concentration at half of the fitted maximal effect; nearly all actives have a fitted effect of over 45% in size. In a few lines: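 Cytotoxicity counter screen: p53RE-bla, 4,000 cells/well; 5 h settle, 37 C/5% CO2; cpd + HLM 0.5 mg/mL + NADPH 0.5 mg/mL (final); 16 h, 37 C; CellTiter-Glo, 30 min RT, luminescence.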

5-hydroxytryptamine receptor 2A (Homo sapiens), sequence (P28223 whole entry, looked up): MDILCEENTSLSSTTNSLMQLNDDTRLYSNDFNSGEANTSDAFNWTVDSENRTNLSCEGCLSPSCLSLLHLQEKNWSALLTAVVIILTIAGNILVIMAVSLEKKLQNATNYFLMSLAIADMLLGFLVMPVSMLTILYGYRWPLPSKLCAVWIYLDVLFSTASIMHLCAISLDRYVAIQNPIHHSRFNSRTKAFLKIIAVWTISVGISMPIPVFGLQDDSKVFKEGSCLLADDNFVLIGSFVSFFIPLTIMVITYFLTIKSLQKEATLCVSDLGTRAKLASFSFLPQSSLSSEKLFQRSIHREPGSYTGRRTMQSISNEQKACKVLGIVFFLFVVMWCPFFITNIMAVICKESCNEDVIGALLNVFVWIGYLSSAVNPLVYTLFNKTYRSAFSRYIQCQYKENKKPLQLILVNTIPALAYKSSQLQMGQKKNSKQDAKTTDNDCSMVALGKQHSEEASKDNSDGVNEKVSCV
Gonadotropin-releasing hormone receptor (Homo sapiens), sequence (P30968 whole entry, looked up): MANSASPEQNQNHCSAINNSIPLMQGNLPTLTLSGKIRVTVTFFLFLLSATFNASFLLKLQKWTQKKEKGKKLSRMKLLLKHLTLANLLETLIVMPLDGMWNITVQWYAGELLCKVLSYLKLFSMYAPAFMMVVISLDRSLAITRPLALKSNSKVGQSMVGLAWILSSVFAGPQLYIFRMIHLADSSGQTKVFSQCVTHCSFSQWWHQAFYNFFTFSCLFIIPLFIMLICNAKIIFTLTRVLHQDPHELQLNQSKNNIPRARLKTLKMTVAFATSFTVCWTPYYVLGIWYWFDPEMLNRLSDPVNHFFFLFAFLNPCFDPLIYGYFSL
KiSS-1 receptor (Homo sapiens), sequence (Q969F8 whole entry, looked up): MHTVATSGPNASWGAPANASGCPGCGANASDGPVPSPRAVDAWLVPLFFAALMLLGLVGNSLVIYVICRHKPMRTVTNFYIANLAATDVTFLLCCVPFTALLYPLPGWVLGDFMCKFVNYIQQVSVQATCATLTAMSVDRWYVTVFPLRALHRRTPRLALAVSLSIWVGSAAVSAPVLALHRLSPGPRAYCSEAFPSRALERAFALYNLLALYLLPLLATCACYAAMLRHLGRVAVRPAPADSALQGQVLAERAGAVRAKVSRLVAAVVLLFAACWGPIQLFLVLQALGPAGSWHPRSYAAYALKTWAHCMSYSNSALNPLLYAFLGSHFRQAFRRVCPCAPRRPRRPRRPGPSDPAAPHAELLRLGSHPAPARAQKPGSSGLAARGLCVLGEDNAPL
Muscarinic acetylcholine receptor M1 (Homo sapiens), sequence (P11229 whole entry, looked up): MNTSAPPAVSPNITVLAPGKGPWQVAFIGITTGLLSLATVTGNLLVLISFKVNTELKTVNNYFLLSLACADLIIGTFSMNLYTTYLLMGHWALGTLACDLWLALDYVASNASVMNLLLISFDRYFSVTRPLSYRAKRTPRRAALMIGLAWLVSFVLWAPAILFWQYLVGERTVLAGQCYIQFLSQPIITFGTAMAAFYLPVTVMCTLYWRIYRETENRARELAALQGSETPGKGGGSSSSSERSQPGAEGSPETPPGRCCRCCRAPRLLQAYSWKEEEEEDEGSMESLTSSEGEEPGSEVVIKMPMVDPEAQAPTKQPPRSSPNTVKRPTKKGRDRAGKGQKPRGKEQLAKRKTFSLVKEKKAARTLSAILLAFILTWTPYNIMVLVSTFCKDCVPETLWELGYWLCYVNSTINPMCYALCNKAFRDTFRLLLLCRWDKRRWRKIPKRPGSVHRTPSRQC
Beta-2 adrenergic receptor (Homo sapiens), sequence (P07550 whole entry, looked up): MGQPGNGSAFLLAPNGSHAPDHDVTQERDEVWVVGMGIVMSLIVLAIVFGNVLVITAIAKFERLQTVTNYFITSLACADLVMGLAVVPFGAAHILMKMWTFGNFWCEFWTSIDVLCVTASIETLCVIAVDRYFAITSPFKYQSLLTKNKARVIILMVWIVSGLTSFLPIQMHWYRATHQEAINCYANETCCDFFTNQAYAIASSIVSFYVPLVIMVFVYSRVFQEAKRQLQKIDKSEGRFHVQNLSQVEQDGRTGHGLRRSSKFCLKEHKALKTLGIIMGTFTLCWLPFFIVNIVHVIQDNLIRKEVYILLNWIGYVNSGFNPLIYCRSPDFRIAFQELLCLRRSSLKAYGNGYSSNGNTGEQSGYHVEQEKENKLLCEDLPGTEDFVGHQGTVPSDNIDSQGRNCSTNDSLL

For `CCCOC(=O)c1ccc(N)cc1`, the Potency entry in [1], in test [2], in test [3], in test [6], in test [7] and in [8] was “inactive” in each case. Moreover, the Potency result in [9], in test [10], in test [11], in test [12], in [13] and in test [14] was “inactive” each time. Besides, the Potency result in test [15], in [16], in test [17], in test [18] and in test [19] was “inactive” in each case. Also, the result in test [4] and in test [5] was inactive.

As to `CCCCCCCCN(C)CCCCCCCC`, the Potency entry in [1], in test [2], in test [3], in test [6], in test [7] and in test [8] was “inactive” each time. Also, the Potency entry in [9], in test [10], in test [11], in test [12], in test [13] and in test [14] was “inactive” each time. Besides, the Potency entry in test [15], in [16], in test [17], in test [18] and in [19] was “inactive” each time. The result in test [4] and in test [5] was inactive.

With `CCOc1ccc([N+](=O)[O-])cc1`, the Potency in test [1] was 62 µM (active); in test [20], 41.4 µM (active); in [16] it was 55.3 µM (active). The Potency entry in test [2], in [3], in [6], in test [7], in [11] and in [13] was “inactive” in each case. The Potency entry in [14], in test [15], in [17] and in [18] was “inactive” in each case. Besides, the outcome in test [4] and in test [5] was inactive.

On to `O=C1c2ccccc2C(=O)C1(O)O`, for which the Potency entry in test [1], in test [3], in test [6], in [7], in test [8] and in test [9] was “inactive” each time. The Potency entry in test [11], in [12], in test [13], in test [14], in test [17] and in test [18] was “inactive” each time. Besides, the Potency entry in test [19] is “inactive”. Further, the Potency in test [2] was 61.4 µM (active); in test [10] it was 36.5 µM (active). Also, the outcome in test [4] and in test [5] was inactive.

`O=S(=O)(O)c1ccc(O)c2ncccc12`: the Potency entry in test [1], in test [2], in test [3], in test [6], in test [7] and in test [8] was “inactive” each time. Moreover, the Potency entry in [9], in [10], in [11], in test [12], in test [13] and in test [14] was “inactive” in each case. The Potency result in test [15], in test [17], in test [18] and in test [19] was “inactive” throughout. The result in test [4] and in test [5] was inactive.

Regarding `CCc1nccnc1C`, the Potency entry in test [1], in test [2], in test [3], in test [6], in test [7] and in [8] was “inactive” in each case. For the same compound, the Potency entry in [9], in [10], in test [11], in test [12], in [13] and in test [14] was “inactive” in each case. In addition, the Potency result in [15], in test [16], in test [17], in [18] and in test [19] was “inactive” throughout. The result in test [4] and in test [5] was inactive.

For the compound `Cc1ccnc2ccccc12`, the Potency result in [1], in [3], in test [6], in test [7], in test [8] and in test [9] was “inactive” throughout. In addition, the Potency entry in test [10], in test [11], in test [12], in test [13], in test [14] and in [15] was “inactive” each time. For the same compound, the Potency entry in test [16], in test [18] and in test [19] was “inactive” in each case. In addition, the Potency in test [2] was 68.4 µM (active). In addition, the outcome in [4] and in test [5] was inactive.
